Compound activity from PubChem BioAssay.
An excerpt weighted towards active compounds, which were near 2.6% of everything screened.
Giardia kill: Giardia lamblia killing; activity change, % at 7.66 µM, hits read low; 340,000 tested, 0.15% active; Giardia lamblia trophozoite viability; AID 540267; in the data active = activity change below about -80%; inconclusive = between about -30% and that limit;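 note: parasites exposed to compound for two days anaerobically before the ATP read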
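Each well holds 100 Giardia trophozoites and compound. After two days (48 hrs) at 37 deg C in anaerobic conditions, ATP is quantified by luminescence.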
TGFb inhibitor: inhibitors of TGF-b signaling; HepG2 CAGA-GFP TGF-b/SMAD3 reporter, GFP fluorescence, 18 h; TGF-beta stimulated, 500 pg/mL final; Potency, µM (titrated, usually from 46.1 µM), usual class: inhibitors; 410,000 tested, 1.2% active; AID 588855; note: nearly all actives have a fitted effect of over 65% in size
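TGF-beta reporter screen: HEPG2 CAGA-GFP, 1% FBS, 500 pg/mL TGF-beta final, 18 h; per-cell GFP summed per well; curves fitted and categorized by class.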
uPA surface inh: blocks generation of uPA at the cell surface | cell surface uPA generation assay, qHTS | Potency, µM (doses to about 38.3 µM), most hits filed as inhibitors | 330,000 tested, 0.31% active | AID 540303; active = well fitted inhibition curve with a large enough effect; inconclusive = small, poorly fitted or top-dose-only effect; inactive = no such curve, though single readings can be large or run the other way; tested in mouse RAW 264.7 cells; note: nearly all actives have a fitted effect of over 55% in size
ATXN viability: reduces viability in counter-screen for ATXN expression inhibitors | S2 cells (HEK-293 line with an ATXN2-luciferase reporter) viability, CellTiter-Fluor protease fluorescence, 24 h | Potency, µM (top dose mostly 56.7 µM), actives largely listed as cytotoxic | 400,000 tested, 0.49% active | AID 651635; note: nearly all actives have a fitted effect of over 40% in size
ATXN2 expr inh: ATXN2 expression inhibition. HEK-293 ATXN2-luciferase reporter, luminescence, 24 h. Potency, µM (doses to about 57 µM), usual class: inhibitors. 360,000 tested, 0.72% active; note: nearly all actives have a fitted effect of over 55% in size
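ATXN2-luciferase reporter cells (luciferase flanked by upstream and downstream ATXN2 gene portions) were treated 24 h at 37 °C with compounds at up to 57 uM. SteadyGlo luminescence gave expression; GF-AFC fluorescence gave viability.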
HepG2 viability: counter-screen for TGF-b inhibitors: cytotoxicity in HepG2 cells. 410,000 tested, 0.76% active. HepG2 CAGA-GFP viability, ATP luminescence, 18 h. Potency, µM (doses to about 46.1 µM), most hits filed as cytotoxic. AID 588856
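CellTiter-Glo luminescence gave cytotoxicity after 18 hours at 37 degrees C. The cells were HepG2 CAGA-GFP in 1% FBS DMEM, stimulated with 500 pg/mL TGF-beta after compound addition. %Activity was normalised to no-cell wells (complete cell-killing) and DMSO (no toxicity), and curves were fitted and classified.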
Hits are given with their value; – = inactive; ? = inconclusive; · = not tested or not shown; ! = not confirmed by another sample. Unless noted, calls come from the whole dose curve; as a rule, active = well fitted curve in the direction sought with a large enough effect; inconclusive = small, poorly fitted or top-dose-only effect, or another doubt; inactive = no such curve, though single readings can be large; an effect the other way counts as inactive or inconclusive.

SMILES | Giardia kill | TGFb inhibitor | uPA surface inh | ATXN viability | ATXN2 expr inh | HepG2 viability
CCn1c(-c2ccccc2F)nc2cc(C(=O)NCc3ccc(C)o3)cc(NC(C)=O)c21 | · | · | · | – | · | ·
CCn1ccnc1CN(C)Cc1cn(-c2cccc(C)c2)nc1-c1cccc(F)c1 | – | ? | ? | 25.1µM | · | –
Cc1ccc(C)c(NC(=O)c2cc3ccccc3o2)c1 | – | – | – | · | · | –
CC(=O)/C=C/c1ccc2c(c1)S(=O)(=O)N(C1CCCC1)[C@H]2CC(C)=O | · | 7.08µM | · | · | · | 10µM
CSc1nnc(CCNC(=O)/C=C/c2cccc(F)c2)n1-c1ccc(F)cc1 | · | · | · | – | · | ·
CN(CCCNC(=O)c1cccn2c(=O)c3ccccc3nc12)Cc1ccccc1 | – | 11µM | · | ? | ? | –
CCN1CCC(N(Cc2ccc(F)cc2)C(=O)Nc2cccc(C(F)(F)F)c2)CC1 | · | ? | · | – | 28µM | –
CCC1=C(c2ccc(C)cc2)S(=O)(=O)N=C1N1CCC(C(=O)NCCc2ccc(Cl)cc2)CC1 | · | 13µM | · | · | · | –
c1nc(CCO[C@H]2CCCCO2)cc2cc3c(cc12)OCO3 | ? | – | ? | – | 11.2µM | –
CCn1c(SCC(=O)N2CCN(c3ccccc3)CC2)nnc1-c1c[nH]c2ccccc12 | – | – | 7.94µM | ? | – | –
Cc1ccc(-n2ncc(C(=O)NCCCN3CCc4ccccc4C3)c2C2CCN(C(=O)OC(C)(C)C)CC2)cc1C | · | ? | · | · | · | 16µM
COc1ccc(-c2cc(C3CCN(Cc4cccc(C(F)(F)F)c4)CC3)[nH]n2)cc1 | – | ? | – | – | ? | 13µM
CC(C)Cc1ccc(C(C)C(N)=Nc2ccc(O)cc2)cc1 (stereo not given) | – | ? | – | – | ? | 15.8µM
O=C(NCc1ccncc1)c1cc(-c2ccc(Cl)cc2)oc1C(F)(F)F | – | ? | ? | ? | · | –
COc1cc(O)c(C(CC(=O)N2CCCCC2)c2cc(OC)c(OC)c(OC)c2)c(OC)c1 (stereo not given) | – | – | – | – | – | –
Oc1ccc(C[C@@H](CN2CCC[C@@H]2CN2C(=S)NC[C@@H]2Cc2ccccc2)N2C[C@H](Cc3ccccc3)N(CCc3ccccc3)C2=S)cc1 | · | – | · | ? | – | –
Cc1c2ccccc2cc[n+]1C | · | – | · | · | · | –
O=C(Cn1c(-c2cccs2)cc2ccccc21)NCCCN1CCN(c2cccc(Cl)c2)CC1 | · | 13µM | · | ? | ? | –
Nc1ccccc1C#Cc1ccc([N+](=O)[O-])cc1 | – | – | – | ? | – | –
CCOc1cc(OCC)cc(C(=O)Nc2cccc(-c3nc4ccccc4[nH]3)c2)c1 | · | ? | · | ? | – | 14µM
C(=C\c1cnc2ccccc2n1)/c1ccc2c(c1)OCO2 | · | – | · | · | · | –
O=C(Nc1ccc(Cl)cn1)c1cc2ccccc2o1 | – | – | – | – | – | –
N#Cc1ccsc1NC(=O)c1ccc(Cl)c([N+](=O)[O-])c1 | – | 7.08µM | ? | – | · | –
CCOc1ccc(OCc2cccc(C(=O)N3CCCC3)c2)cc1 | – | – | ? | – | 7.9µM | –
CCOc1ccc2noc3c2c1C(=O)c1ccccc1-3 | – | ? | – | – | – | –
SMILES | Giardia kill | TGFb inhibitor | uPA surface inh | ATXN viability | ATXN2 expr inh | HepG2 viability
Cc1nn(C)cc1CN1CCOc2ccc(CN3CCC(Oc4cccnc4)CC3)cc2C1 | · | · | · | – | · | ·
Cc1oc2ccc(O)c(CN(C)Cc3ccccc3)c2c1C(=O)Nc1ccccc1 | · | ? | · | · | · | 1.8µM
C[C@]12CC[C@@H]3c4ccc(O)cc4CC[C@H]3[C@H]1[C@@H](O)[C@@H](O)[C@H]2O | · | · | · | · | – | ·
CC1CN(CCCCOc2ccc(Cl)c3ccccc23)CC(C)O1 (stereo not given) | – | 16µM | – | – | – | –
Cn1cnnc1Sc1ccc(CN2CCOc3ccc(C4=CCCCC4)cc3C2)o1 | · | · | · | – | · | ·
COc1ccc2cc(CNCc3ccccc3Cl)c(N3CCCC(CO)C3)nc2c1 (stereo not given) | · | · | · | – | · | ·
O=C(N=Nc1c(O)[nH]c2ccc(Br)cc12)c1ccco1 | · | – | · | – | · | –
O=C(C[n+]1ccccc1Br)c1ccc(-c2ccccc2)cc1 | · | ? | · | · | · | –
Nc1cc(C(F)(F)F)ccc1S | · | · | · | – | – | ·
COc1ccc(-n2nc([N+](=O)[O-])c(=NCCc3ccccc3)n2O)cc1 | ? | ? | 10µM | – | – | –
O=C(O)CNC(=O)CNC(=O)CNC(=O)CSC(=O)c1ccccc1 | · | · | · | – | – | ·
COc1ccc(C(=O)Nc2ccccc2C(=O)N/N=C/c2cccc3ccccc23)cc1 | -95 | – | – | – | – | –
Cc1ccc(NC(=O)c2cnn(-c3ccccc3)c2NC(=O)c2ccco2)cc1C | – | – | – | – | – | 13µM
O=C(Nc1ccc(F)cc1F)c1cccc(C(=O)Nc2ccc(F)cc2F)n1 | – | – | – | 4.5µM | 2.5µM | –
CC(=O)N(c1ccc2ccccc2c1)C1SC(=O)N(c2cccc(C)c2)C1=O (stereo not given) | – | · | · | · | · | ·
Cc1ccc(F)cc1C(=O)N1CCOCC1c1cc(C(=O)NCc2ccccc2)no1 (stereo not given) | · | – | · | – | – | –
CC(=O)c1ccc(NC(=O)CCOc2ccccc2)cc1 | · | – | · | – | – | –
O=C(Nc1ccc(Oc2cccc(C(F)(F)F)c2)nc1)c1ccco1 | – | – | – | ? | – | –
Cc1ccc(-n2cc(CNCCc3ncc(C)[nH]3)c(-c3ccc(F)cc3)n2)cc1 | – | ? | – | ? | 25.1µM | –
COc1ccc(C2c3c(ncn(CCN4CCOCC4)c3=N)Oc3ccc4ccccc4c32)cc1OC (stereo not given) | – | ? | · | · | ? | 14µM
COc1ccc(-c2csc(NC(=O)c3c(OC)cccc3OC)n2)cc1 | – | – | – | – | – | 14.1µM
Cc1ccc(NC(=S)N(CCN(C)C)C(C)c2ccco2)cc1Cl (stereo not given) | ? | 18µM | – | – | · | –
Cc1cccnc1C(NC(=O)C1CCN(CCOc2ccc(Cl)cc2Cl)CC1)c1ccc(Cl)cc1 (stereo not given) | · | ? | · | 25.1µM | 20µM | –
Cc1c(Cl)cccc1NS(=O)(=O)c1ccc(-c2cnc(C3CC3)o2)cc1 | · | 2.82µM | · | ? | – | –
O=C(NCC1Cc2cccc(-c3cccnc3)c2O1)c1cc(-c2ccccc2)n[nH]1 (stereo not given) | · | · | · | – | · | ·
CCn1nc(-c2ccccc2C)nc2c(=O)n(C)c(=O)nc1-2 | -92.6 | 0.891µM | · | · | · | 0.631µM
